Here are results for 40 molecules from PubChem BioAssay.

What is called inhibition is the drop in the measured response relative to a control, in per cent.

The other results are listed elsewhere or left out. The source made the active and inactive calls.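 How the source made its calls, unless noted: active means inhibition above the hit cutoff set in the earlier primary screen (cut at about 27% in these data); inactive means the rest.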

Chain of Induced myeloid leukemia cell differentiation protein Mcl-1 (Homo sapiens) (Q07820 whole entry, looked up): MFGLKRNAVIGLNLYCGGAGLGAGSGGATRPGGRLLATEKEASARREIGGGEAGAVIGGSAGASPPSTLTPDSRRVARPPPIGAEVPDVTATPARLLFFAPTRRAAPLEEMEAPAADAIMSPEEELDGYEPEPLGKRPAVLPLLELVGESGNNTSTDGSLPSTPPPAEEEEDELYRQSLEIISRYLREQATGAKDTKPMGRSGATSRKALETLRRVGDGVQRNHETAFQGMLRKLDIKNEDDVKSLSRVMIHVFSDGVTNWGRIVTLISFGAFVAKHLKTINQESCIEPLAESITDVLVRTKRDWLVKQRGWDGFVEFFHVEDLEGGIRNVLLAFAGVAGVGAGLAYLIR
Chain of Bcl-2-like protein 1 (Homo sapiens) (Q07817 whole entry, looked up): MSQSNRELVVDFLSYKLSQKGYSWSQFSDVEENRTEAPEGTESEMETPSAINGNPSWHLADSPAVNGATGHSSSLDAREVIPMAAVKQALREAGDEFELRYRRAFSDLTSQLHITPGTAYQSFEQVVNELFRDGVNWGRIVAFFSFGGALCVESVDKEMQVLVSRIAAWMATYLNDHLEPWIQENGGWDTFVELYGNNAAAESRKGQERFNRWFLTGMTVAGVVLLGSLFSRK

One experiment concerns the target Bcl-2-like protein 1 (Homo sapiens) (UniProt Q07817). Briefly: Bcl-xL inhibitors blocking Bim BH3 binding, confirmation, counter-screen for MCL1 inhibitor project, biochemical, fluorescence polarization (AID 2166;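 active means inhibition above a cutoff equal to the mean inhibition of all tested compounds plus 3 SD, cut at about 30% in these data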). As to conditions: GST-Bcl-xL / FITC-Bim BH3 peptide FP binding; at 10.9 µM; active compounds read high.
With `CC12CCC(C(=O)N(NC(=O)c3ccccc3O)C1=O)C2(C)C` (centres undefined), the inhibition is 10.1% (inactive).

Regarding `Cc1cc(C)c(/C=C2\C(=O)Nc3ccccc32)[nH]1`, the inhibition is 147% (active). The same measure, in the same setting: next, `Nc1cccc2c1C(=O)N(Cc1nnc(-c3ccccc3Br)o1)C2=O`: 51.2% (active); `CC[C@]1(O)C[C@@H]2CN(CCc3c([nH]c4ccccc34)[C@@](C(=O)OC)(c3cc4c(cc3OC)N(C)[C@H]3[C@@](O)(C(=O)OC)[C@H](OC(C)=O)[C@]5(CC)C=CCN6CC[C@]43[C@@H]65)C2)C1`: 27.1% (inactive); `CCCC1OC23CCCCC2C(C#N)(C#N)C1(C#N)C(=N)O3` (centres undefined): 19.5% (inactive). Still for that read-out and setting: in the case of `Cc1nn(Cc2ccccc2)c(C)c1CNC(=O)c1ccc(F)c(S(=O)(=O)N2CCOCC2)c1` it was 9.04% (inactive); in that of `COc1ncnc2c1N=C1CC(C)(C)CC(N)=C1S2`, 144% (active); in that of `Cc1cccn2c(=O)c3cc(C(=O)NCCN4CCOCC4)c(=N)n(Cc4cccnc4)c3nc12`, 55.8% (active). On the same count and under the same terms, in the case of `O=c1ccc2c(-c3ccccc3S(=O)(=O)O)c3ccc(O)c(O)c3oc-2c1O` it was 82.9% (active); in that of `Cc1nn(C(=O)c2ccoc2C)c(N)c1-c1ccccc1`, 1.59% (inactive). Consider `CCN1CC=C2C(C#N)=C(N)C(C#N)(C#N)[C@H](c3ccoc3)[C@H]2C1`, for which the inhibition is 97.5% (active).

For the molecule `C=C1c2c(Cl)ccc(O)c2C(O)=C2C(=O)[C@]3(O)C(O)=C(C(N)=O)C(=O)[C@@H](N(C)C)[C@@H]3[C@@H](O)C12` (some centres undefined), the inhibition was 37.7% (active). On the same count and under the same terms, next, `COc1ccc(Nc2nc(-c3cccnc3)nc3ccccc23)cn1`: 90.3% (active); `Cc1cc2nc3c(=O)n(Cc4ccccc4)c(=O)[nH]c3nc2cc1N`: 198% (active); `COc1ccc(N2CC(C(=O)NCCN3C(=O)S/C(=C\c4cccnc4)C3=O)CC2=O)c(OC)c1` (centres undefined): -1.58% (inactive).

The next experiment concerns the target Induced myeloid leukemia cell differentiation protein Mcl-1 (Homo sapiens) (UniProt Q07820). Briefly: inhibitors of MCL1 binding to BIM-BH3, confirmation, biochemical, fluorescence polarization, triplicate (AID 2168;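 active means inhibition above the average of all tested compounds plus 3 SD, cut at about 40% in these data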;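 further: 0% = DMSO wells and 100% = unlabeled Bim-BH3 control peptide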). The note with it: GST-MCL1 / FITC-Bim-BH3 fluorescence polarization; at 10.9 µM; active compounds read high.
As to `CC12CCC(C(=O)N(NC(=O)c3ccccc3O)C1=O)C2(C)C` (centres undefined), the inhibition was 41.1% (active). Still for that read-out and setting: in the case of `Cc1cc(C)c(/C=C2\C(=O)Nc3ccccc32)[nH]1` it was 168% (active); in that of `Nc1cccc2c1C(=O)N(Cc1nnc(-c3ccccc3Br)o1)C2=O`, 69% (active); in that of `CC[C@]1(O)C[C@@H]2CN(CCc3c([nH]c4ccccc34)[C@@](C(=O)OC)(c3cc4c(cc3OC)N(C)[C@H]3[C@@](O)(C(=O)OC)[C@H](OC(C)=O)[C@]5(CC)C=CCN6CC[C@]43[C@@H]65)C2)C1`, 35.2% (inactive). Still for that read-out and setting: in the case of `CCCC1OC23CCCCC2C(C#N)(C#N)C1(C#N)C(=N)O3` (centres undefined) it was 21% (inactive). As to `Cc1nn(Cc2ccccc2)c(C)c1CNC(=O)c1ccc(F)c(S(=O)(=O)N2CCOCC2)c1`, the inhibition was 4.37% (inactive).

In the case of `COc1ncnc2c1N=C1CC(C)(C)CC(N)=C1S2`, the inhibition is 181% (active). Same read-out and setting: next, `Cc1cccn2c(=O)c3cc(C(=O)NCCN4CCOCC4)c(=N)n(Cc4cccnc4)c3nc12`: 65.7% (active). In the case of `O=c1ccc2c(-c3ccccc3S(=O)(=O)O)c3ccc(O)c(O)c3oc-2c1O`, the inhibition was 67.6% (active). Consider `Cc1nn(C(=O)c2ccoc2C)c(N)c1-c1ccccc1`, for which the inhibition is -8.2% (inactive). For `CCN1CC=C2C(C#N)=C(N)C(C#N)(C#N)[C@H](c3ccoc3)[C@H]2C1`, the inhibition is 114% (active). Still for that read-out and setting: in the case of `C=C1c2c(Cl)ccc(O)c2C(O)=C2C(=O)[C@]3(O)C(O)=C(C(N)=O)C(=O)[C@@H](N(C)C)[C@@H]3[C@@H](O)C12` (some centres undefined) it was 79% (active); in that of `COc1ccc(Nc2nc(-c3cccnc3)nc3ccccc23)cn1`, 114% (active). Same read-out and setting: in the case of `COc1ccc(N2CC(C(=O)NCCN3C(=O)S/C(=C\c4cccnc4)C3=O)CC2=O)c(OC)c1` (centres undefined) it was -8.97% (inactive).

For another experiment, the target named is Protein phosphatase methylesterase 1 (Homo sapiens) (UniProt Q9Y570). As to the kind of experiment: PME-1 inhibitor activity retest, confirmation, biochemical, fluorescence polarization, FP-Rh probe, triplicate (AID 2171).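 Further: 0% = enzyme with DMSO and 100% = wells lacking PME-1.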 As to conditions: recombinant PME-1, FP-Rh probe fluorescence polarization; at 5.9 µM; active compounds read high. (In general: In fluorescence polarisation assays a small probe gives low polarisation when free and higher when bound to something large.)
Chain of Protein phosphatase methylesterase 1 (Homo sapiens) (Q9Y570 whole entry, looked up): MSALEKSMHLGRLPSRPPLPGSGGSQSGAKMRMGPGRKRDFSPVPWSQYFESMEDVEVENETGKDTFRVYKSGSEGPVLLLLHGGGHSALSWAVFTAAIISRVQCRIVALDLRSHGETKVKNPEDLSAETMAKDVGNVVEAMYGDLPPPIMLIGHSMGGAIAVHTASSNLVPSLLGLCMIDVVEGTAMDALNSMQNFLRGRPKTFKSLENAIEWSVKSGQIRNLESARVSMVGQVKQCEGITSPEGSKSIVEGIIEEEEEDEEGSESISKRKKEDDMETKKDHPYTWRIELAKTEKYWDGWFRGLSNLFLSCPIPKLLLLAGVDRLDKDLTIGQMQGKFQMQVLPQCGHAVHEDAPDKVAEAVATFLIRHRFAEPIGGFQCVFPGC
On to `N#C/C(=C\c1ccc(O)c(O)c1)C(=O)Nc1cccc2ncccc12`, for which the inhibition was -29.9% (inactive). On the same count and under the same terms, next, `COc1cc2c(cc1NC(=O)Nc1ccccc1)oc1ccccc12`: -9.58% (inactive).

For `Cc1cc(C)c(NC(=O)COC(=O)c2cccc3c2C(=O)c2ccccc2C3=O)c(C)c1`, the inhibition was 42.1% (active).

For `Cc1ccc(S(=O)(=O)/N=C2/C=C(Sc3ncn[nH]3)C(=O)c3ccccc32)c(C)c1`, the inhibition is 49.6% (active). Still for that read-out and setting: in the case of `Oc1c(Br)cc(Br)cc1CNc1cnc2ccccc2c1` it was 34.8% (active). On to `CCOc1ccc(C(=O)NC(C)CCc2ccccc2)cc1` (centres undefined), for which the inhibition was -6.46% (inactive). Still for that read-out and setting: in the case of `Cc1ccc2[nH]c(O)c(N=NC(=O)c3ccc(NS(=O)(=O)c4cccs4)cc3)c2c1` it was 45.9% (active); in that of `CCc1cccc2cc3c(N)c(C(=O)Nc4ccc(S(=O)(=O)N5CCCC5)cc4)sc3nc12`, -1.66% (inactive); in that of `CC1(OC(=O)c2cnc3ccccc3n2)C(=O)C=C2C=C(C3CC3)OC=C2C1=O` (centres undefined), 23.9% (inactive).

In the case of `N#Cc1ccc(Nc2nc(-c3ccc(O)cc3O)cs2)cc1C(F)(F)F`, the inhibition is 51.9% (active). Still for that read-out and setting: next, `Cc1ccc(Nc2cc(C)c3c(O)cccc3n2)cc1C`: 26.7% (active); `CSc1ccccc1C(=O)NCCCn1ccnc1`: 5.36% (inactive).

Consider `C/C(=N\Nc1ccccc1C(=O)O)c1ccncc1`, for which the inhibition is 1.32% (inactive). Turning to `COc1cc(OC)c2cc(C(=O)N/N=C/c3ccccc3O)[nH]c2c1`, the inhibition was 19.1% (inactive). On the same count and under the same terms, in the case of `COc1ccc(NC(=S)Nc2ccc3nsnc3c2)cc1` it was 24.3% (inactive); in that of `COc1ccc(C2CC(c3ccc(OC)c(OC)c3)=NN2S(C)(=O)=O)cc1` (centres undefined), 22.9% (inactive); in that of `Nc1c(N=Nc2ccccc2F)c(=O)[nH]n1-c1ccccc1`, 30.1% (active). Regarding `S=C(NCCNC(=S)Nc1ccccc1)Nc1ccccc1`, the inhibition was 19.9% (inactive). As to `CCOc1ccc(/C=N/Nc2cc(N3CCOCC3)nc(C)n2)c(O)c1`, the inhibition is 26.4% (active). The same measure, in the same setting: next, `Cc1cc(C)c2c(N)c(-c3nc4ccccc4[nH]3)sc2n1`: 3.16% (inactive); `CC#CCN1c2ccccc2[C@]23C[C@@H](C(=O)OC)N(C(=O)c4cc(C)oc4C)C2=NC(C(=O)OC)=C(C(=O)OC)[C@H]13`: 29.6% (active); `Cc1[nH]c2ccccc2c1N=Nc1ccccc1C(=O)O`: 20.8% (inactive).

Regarding `Oc1ccc(N=Cc2ccc(OCc3ccccc3)cc2)cc1`, the inhibition is 6.36% (inactive).

With `Cc1ccc(C(=O)Nc2nnc(CC(=O)N/N=C/c3ccc(O)c(O)c3)s2)cc1`, the inhibition was -26.6% (inactive). Still for that read-out and setting: in the case of `CCN(CC(=O)Nc1c(F)cccc1F)C(=O)CCc1ccc(OC)cc1` it was 6.49% (inactive).
